# Tested on: CSNK1A1
# 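Also: kd values determined as follow-up on hits from a single-replicate KINOMEscan panel screen.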
row,Structure (SMILES),Kd [nM]
1,CC(C)N1CCC(n2cnc(-c3ccc(F)cc3)c2-c2ccnc(N)n2)CC1 [SB-223132],59
2,CN1CCC(n2cnc(-c3ccc(F)cc3)c2-c2ccnc(NC3CCNCC3)n2)CC1 [SB-229482],160
3,CNc1nccc(-c2c(-c3ccc(F)cc3)ncn2C2CCN(C)CC2)n1 [SB-222903],24
4,CCc1nc(-c2cccc(C)c2)c(-c2ccnc(NC(=O)c3ccccc3)c2)s1,1400
5,Fc1ccc(-c2ncn(CCCNCc3ccccc3)c2-c2ccncc2)cc1,210
6,Nc1nc(-c2ccccn2)c(-c2ccnc3ccccc23)s1 [GW548057],1200

# Tested on: CSNK1D
row,Structure (SMILES),Kd [nM]
1,CC(C)N1CCC(n2cnc(-c3ccc(F)cc3)c2-c2ccnc(N)n2)CC1 [SB-223132],39
2,CN1CCC(n2cnc(-c3ccc(F)cc3)c2-c2ccnc(NC3CCNCC3)n2)CC1 [SB-229482],89
3,CNc1nccc(-c2c(-c3ccc(F)cc3)ncn2C2CCN(C)CC2)n1 [SB-222903],5.7
4,FC(F)(F)c1cc(Nc2nccc(-c3c(-c4ccc(Cl)cc4)nn4ncccc34)n2)ccc1Cl [GW829351],2200
5,CCc1nc(-c2cccc(C)c2)c(-c2ccnc(NC(=O)c3ccccc3)c2)s1,690
6,Fc1ccc(-c2ncn(CCCNCc3ccccc3)c2-c2ccncc2)cc1,47
7,Nc1nc(-c2ccccn2)c(-c2ccnc3ccccc23)s1 [GW548057],1800
8,COc1ccc(Nc2nccc(N3CCC(NC(=O)Nc4ccc5c(c4)OCO5)C3)n2)cc1 (stereo not drawn) [GSK1379745],> 10000

# Tested on: CSNK1E
row,Structure (SMILES),Kd [nM]
1,CC(C)N1CCC(n2cnc(-c3ccc(F)cc3)c2-c2ccnc(N)n2)CC1 [SB-223132],230
2,O=C(NCCCN1CCCC1=O)c1cnc(NCc2cc(Cl)ccc2Cl)nc1NC1CCNCC1,230
3,CN1CCC(n2cnc(-c3ccc(F)cc3)c2-c2ccnc(NC3CCNCC3)n2)CC1 [SB-229482],210
4,CNc1nccc(-c2c(-c3ccc(F)cc3)ncn2C2CCN(C)CC2)n1 [SB-222903],17
5,CSc1nn2c(=O)cc(N3CCOCC3)nc2n1Cc1cccc(Cl)c1Cl [GSK2347225],> 10000
6,CCc1nc(-c2cccc(C)c2)c(-c2ccnc(NC(=O)c3ccccc3)c2)s1,880
7,Fc1ccc(-c2ncn(CCCNCc3ccccc3)c2-c2ccncc2)cc1,130

# From article PMC5540273 (PLoS ONE, 2017)
